Common to all, as to assay: log2 fold change, soluble protein after heating vs DMSO (PISA); higher = thermal stabilisation; K562 lysate, 10 uM; active = over 0.2 and 3.5 SD of the protein, either way, in both replicates (recomputed)
Compound in assay [1]: NCC(=O)Nc1ccc(-n2nc(C(F)(F)F)cc2-c2ccc3c(ccc4ccccc43)c2)cc1
Put shortly: (§1)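 Pellets of K562 cells were dounce-homogenised in PBS pH 7.4 with 1 mM MgCl2, and the crude extract was held at 1 mg/mL protein for a 30 min treatment with 10 μM compound. Aliquots were heated for 3 min over 48°C-58°C and pooled before NP-40 was added to 0.5% at 4°C. The supernatant from 21,000xg for 90 min was quantified by TMTpro 16plex LC-MS/MS with channel sums equalised. Values are reported from duplicates as log-two fold change in thermal stability relative to solvent controls.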

Compound in assay [2]: O=C(CCCCCCC(=O)Nc1ccccc1)NO [vorinostat]
Put shortly: as §1

Compound in assay [3]: O=C(O)c1ccc2c(c1)nc(Nc1cccc(Cl)c1)c1ccncc12 [silmitasertib]
The procedure, abridged:
as §1

Compound in assay [4]: O=C1NC(=O)C(c2cnc3ccccn23)=C1c1cn2c3c(cc(F)cc13)CN(C(=O)N1CCCCC1)CC2
Put shortly: as §1

Compound in assay [5]: c1cn2cc(-c3ccc4cn[nH]c4c3)nc(Nc3ccc(N4CCOCC4)cc3)c2n1 [entospletinib]
Put shortly: as §1

The full data set covers some 8,800 targets. This sample favours those with a hit. About 0.5% of all pairs of compound and target were hits. Unmarked numbers belong to inactive results.

Chain of UniProt Q16875 (Q16875 whole entry, looked up): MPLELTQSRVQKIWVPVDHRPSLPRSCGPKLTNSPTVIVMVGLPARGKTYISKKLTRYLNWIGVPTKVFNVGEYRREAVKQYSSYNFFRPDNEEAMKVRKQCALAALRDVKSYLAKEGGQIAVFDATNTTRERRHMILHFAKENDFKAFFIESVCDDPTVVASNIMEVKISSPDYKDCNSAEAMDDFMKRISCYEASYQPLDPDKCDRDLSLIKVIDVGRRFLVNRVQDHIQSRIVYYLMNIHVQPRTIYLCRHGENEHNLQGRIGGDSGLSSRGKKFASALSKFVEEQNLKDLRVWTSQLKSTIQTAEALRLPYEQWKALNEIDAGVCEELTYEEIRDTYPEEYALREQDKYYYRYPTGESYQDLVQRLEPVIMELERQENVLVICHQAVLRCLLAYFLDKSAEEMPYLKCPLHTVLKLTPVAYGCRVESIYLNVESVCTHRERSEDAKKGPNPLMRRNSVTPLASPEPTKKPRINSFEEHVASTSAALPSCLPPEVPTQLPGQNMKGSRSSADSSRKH
Chain of UniProt Q05655 (Q05655 whole entry, looked up): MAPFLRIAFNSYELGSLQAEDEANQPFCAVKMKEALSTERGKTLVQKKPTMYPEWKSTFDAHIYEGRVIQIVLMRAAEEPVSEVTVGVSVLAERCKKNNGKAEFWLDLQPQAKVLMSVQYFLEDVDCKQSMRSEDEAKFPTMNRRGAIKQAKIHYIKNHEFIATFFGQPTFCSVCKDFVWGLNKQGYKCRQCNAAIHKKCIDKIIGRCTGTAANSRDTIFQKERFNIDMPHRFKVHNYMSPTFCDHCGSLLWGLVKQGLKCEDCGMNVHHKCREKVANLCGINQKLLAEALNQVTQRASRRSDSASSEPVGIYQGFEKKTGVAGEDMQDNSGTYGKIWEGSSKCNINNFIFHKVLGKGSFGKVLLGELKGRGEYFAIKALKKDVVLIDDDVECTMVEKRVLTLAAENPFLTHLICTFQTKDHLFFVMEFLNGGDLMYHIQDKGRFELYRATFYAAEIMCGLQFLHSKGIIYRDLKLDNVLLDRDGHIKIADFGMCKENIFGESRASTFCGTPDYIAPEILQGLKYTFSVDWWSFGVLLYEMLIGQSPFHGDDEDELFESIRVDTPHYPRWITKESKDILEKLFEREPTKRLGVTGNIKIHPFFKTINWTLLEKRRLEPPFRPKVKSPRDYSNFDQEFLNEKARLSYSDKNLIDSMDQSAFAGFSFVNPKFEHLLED
Chain of UniProt P50336 (P50336 whole entry, looked up): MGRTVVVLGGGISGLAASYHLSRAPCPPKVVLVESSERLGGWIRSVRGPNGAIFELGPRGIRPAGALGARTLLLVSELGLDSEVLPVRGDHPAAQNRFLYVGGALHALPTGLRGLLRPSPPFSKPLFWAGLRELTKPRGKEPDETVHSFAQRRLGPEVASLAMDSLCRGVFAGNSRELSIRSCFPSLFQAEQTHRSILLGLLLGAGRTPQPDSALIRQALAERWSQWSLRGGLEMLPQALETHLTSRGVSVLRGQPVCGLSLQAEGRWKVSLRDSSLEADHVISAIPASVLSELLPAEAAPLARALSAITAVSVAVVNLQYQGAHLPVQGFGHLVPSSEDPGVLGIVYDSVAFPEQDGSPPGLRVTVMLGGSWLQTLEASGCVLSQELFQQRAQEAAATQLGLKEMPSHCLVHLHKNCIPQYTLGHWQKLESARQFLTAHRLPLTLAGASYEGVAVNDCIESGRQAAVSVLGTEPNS
Chain of UniProt Q9NR22 (Q9NR22 whole entry, looked up): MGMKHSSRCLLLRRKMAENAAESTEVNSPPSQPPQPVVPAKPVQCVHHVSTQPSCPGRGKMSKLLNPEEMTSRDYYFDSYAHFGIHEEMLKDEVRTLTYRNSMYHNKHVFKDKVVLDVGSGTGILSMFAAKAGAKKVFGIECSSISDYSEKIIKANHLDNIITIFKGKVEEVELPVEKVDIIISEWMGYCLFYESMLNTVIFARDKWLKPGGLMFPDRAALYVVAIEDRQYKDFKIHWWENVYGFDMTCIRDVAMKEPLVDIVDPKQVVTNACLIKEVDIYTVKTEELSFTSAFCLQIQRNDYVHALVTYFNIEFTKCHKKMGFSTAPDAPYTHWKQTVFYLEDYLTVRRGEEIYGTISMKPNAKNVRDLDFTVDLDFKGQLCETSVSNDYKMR
Chain of UniProt O00625 (O00625 whole entry, looked up): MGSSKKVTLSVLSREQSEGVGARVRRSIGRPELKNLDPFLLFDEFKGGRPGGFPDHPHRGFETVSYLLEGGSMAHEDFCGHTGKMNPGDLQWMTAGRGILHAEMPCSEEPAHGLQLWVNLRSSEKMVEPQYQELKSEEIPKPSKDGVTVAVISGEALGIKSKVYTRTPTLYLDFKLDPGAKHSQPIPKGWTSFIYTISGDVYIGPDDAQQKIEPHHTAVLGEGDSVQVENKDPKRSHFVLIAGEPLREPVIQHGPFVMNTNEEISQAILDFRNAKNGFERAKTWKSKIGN
Chain of UniProt O60237 (O60237 whole entry, looked up): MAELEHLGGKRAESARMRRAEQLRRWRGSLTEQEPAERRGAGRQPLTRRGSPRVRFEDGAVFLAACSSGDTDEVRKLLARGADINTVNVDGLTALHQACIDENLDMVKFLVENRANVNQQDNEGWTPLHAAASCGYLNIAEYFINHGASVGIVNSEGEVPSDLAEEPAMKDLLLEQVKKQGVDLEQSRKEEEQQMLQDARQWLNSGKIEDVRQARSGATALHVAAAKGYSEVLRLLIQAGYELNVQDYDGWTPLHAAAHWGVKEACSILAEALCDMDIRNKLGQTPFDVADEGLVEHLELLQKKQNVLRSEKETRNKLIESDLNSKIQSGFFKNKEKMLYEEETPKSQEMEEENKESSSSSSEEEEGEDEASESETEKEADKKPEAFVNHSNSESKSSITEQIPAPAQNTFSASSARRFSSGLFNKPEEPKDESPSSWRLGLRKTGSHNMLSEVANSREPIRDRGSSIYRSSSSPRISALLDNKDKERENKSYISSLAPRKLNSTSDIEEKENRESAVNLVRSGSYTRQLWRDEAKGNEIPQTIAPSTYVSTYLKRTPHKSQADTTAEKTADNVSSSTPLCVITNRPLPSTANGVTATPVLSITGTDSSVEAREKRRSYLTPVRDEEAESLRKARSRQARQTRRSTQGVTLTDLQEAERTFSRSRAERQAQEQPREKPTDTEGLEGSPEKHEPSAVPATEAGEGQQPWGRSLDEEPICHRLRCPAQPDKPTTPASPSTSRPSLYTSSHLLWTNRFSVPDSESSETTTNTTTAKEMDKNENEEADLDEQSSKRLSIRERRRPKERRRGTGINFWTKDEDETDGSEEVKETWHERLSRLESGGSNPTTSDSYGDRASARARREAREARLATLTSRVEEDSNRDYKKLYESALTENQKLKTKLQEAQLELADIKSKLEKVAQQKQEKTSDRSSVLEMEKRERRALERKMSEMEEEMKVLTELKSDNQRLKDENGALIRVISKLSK
Chain of UniProt P53350 (P53350 whole entry, looked up): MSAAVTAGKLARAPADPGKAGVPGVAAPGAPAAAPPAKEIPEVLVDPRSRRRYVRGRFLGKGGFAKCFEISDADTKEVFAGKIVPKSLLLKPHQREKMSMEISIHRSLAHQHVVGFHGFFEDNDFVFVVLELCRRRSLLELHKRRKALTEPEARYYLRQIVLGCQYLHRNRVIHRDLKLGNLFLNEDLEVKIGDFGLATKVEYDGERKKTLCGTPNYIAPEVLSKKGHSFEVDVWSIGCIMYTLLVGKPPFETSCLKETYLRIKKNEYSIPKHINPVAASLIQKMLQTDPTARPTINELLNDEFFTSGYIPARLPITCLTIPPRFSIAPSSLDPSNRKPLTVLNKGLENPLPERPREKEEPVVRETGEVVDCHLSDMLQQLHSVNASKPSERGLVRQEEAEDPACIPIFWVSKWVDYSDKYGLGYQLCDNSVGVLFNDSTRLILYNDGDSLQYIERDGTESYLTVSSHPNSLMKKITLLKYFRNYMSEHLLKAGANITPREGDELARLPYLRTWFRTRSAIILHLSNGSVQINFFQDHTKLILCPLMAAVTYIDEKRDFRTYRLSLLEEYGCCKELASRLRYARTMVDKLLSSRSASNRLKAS
Chain of UniProt Q9NVU0 (Q9NVU0 whole entry, looked up): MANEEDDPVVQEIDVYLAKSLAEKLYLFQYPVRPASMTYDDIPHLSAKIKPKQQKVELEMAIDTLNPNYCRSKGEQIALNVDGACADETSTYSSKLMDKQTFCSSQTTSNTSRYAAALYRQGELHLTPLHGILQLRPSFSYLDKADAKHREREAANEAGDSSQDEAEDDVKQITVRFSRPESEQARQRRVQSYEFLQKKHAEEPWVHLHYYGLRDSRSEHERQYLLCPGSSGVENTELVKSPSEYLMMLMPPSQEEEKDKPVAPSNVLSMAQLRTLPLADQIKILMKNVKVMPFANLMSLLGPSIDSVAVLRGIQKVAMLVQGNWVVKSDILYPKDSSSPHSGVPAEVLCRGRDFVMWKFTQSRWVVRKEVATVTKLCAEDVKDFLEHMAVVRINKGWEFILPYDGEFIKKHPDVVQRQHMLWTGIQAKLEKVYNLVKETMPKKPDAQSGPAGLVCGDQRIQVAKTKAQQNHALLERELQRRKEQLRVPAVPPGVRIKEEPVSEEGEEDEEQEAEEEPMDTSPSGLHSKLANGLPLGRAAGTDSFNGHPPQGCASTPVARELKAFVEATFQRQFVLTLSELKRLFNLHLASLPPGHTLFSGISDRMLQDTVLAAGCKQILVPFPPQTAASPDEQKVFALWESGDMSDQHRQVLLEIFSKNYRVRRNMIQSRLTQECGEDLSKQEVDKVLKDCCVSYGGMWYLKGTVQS
Chain of UniProt Q9UHV9 (Q9UHV9 whole entry, looked up): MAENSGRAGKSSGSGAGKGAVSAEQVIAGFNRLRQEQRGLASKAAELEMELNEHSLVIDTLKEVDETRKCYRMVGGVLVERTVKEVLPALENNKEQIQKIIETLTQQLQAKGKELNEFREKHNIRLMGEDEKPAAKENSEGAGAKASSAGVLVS

PIP4K2A (UniProt P48426): the log2 fold change in assay [1] was 0.027; in assay [2] it was 0.024; in assay [3], 0.225; in assay [4] it was 0.007; in assay [5], -0.029.

For PPP2R5C isoform 5 (UniProt Q13362), the log2 fold change in assay [1] is 0.002; in assay [2] it was 0.049; in assay [3], 0.019; in assay [4], 0.022; in assay [5] it was 0.011.

Regarding PPOX (UniProt P50336), the log2 fold change in assay [1] is 0; in assay [2], -0.142; in assay [3], 0.11; in assay [4] it was 0.016; in assay [5] it was 0.

PPP1R12B isoform 6 (UniProt O60237): the log2 fold change is 0.168 in assay [1]; -0.063 in assay [2]; 0.091 in assay [3]; -0.005 in assay [4]; -0.052 in assay [5].

As for PGGT1B (UniProt P53609), the log2 fold change in assay [1] is -0.038; in assay [2], 0.08; in assay [3], 0.109; in assay [4], -0.029; in assay [5] it was -0.054.

Take PIKFYVE (UniProt Q9Y2I7): the log2 fold change in assay [1] was 0.031; in assay [2], -0.476 (active); in assay [3], 0.03; in assay [4], -0.026; in assay [5] it was -0.014.

For PRMT5 (UniProt O14744), the log2 fold change in assay [1] is 0.012; in assay [2], 0.013; in assay [3] it was -0.037; in assay [4] it was 0.001; in assay [5], 0.013.

Take PHOSPHO2 (UniProt Q8TCD6): the log2 fold change is -0.051 in assay [1]; 0.181 in assay [2]; -0.002 in assay [3]; 0.001 in assay [4]; -0.116 in assay [5].

PDE4DIP (UniProt E9PS60): the log2 fold change in assay [1] was 0.002; in assay [2], -0.157; in assay [3], 0.082; in assay [4], 0.039; in assay [5], 0.103.

In the case of PLK1 (UniProt P53350), the log2 fold change is 0.027 in assay [1]; -0.638 (active) in assay [2]; 0.005 in assay [3]; 0.022 in assay [4]; 0.072 in assay [5].

Turning to POLR3E (UniProt Q9NVU0), the log2 fold change in assay [1] is -0.017; in assay [2], -0.263 (active); in assay [3], -0.023; in assay [4] it was 0.027; in assay [5] it was -0.004.

For the target PRKD2 isoform 3 (UniProt Q9BZL6), the log2 fold change in assay [1] is -0.043; in assay [2] it was -0.326 (active); in assay [3] it was 0.051; in assay [4], 0.088; in assay [5], 0.052.

With PDCD6IP isoform 2 (UniProt Q8WUM4), the log2 fold change is -0.001 in assay [1]; -0.473 (active) in assay [2]; 0.019 in assay [3]; -0.006 in assay [4]; 0.018 in assay [5].

On to PCBP2 isoform 8 (UniProt Q15366), for which the log2 fold change in assay [1] is -0.06; in assay [2] it was -0.489 (active); in assay [3], -0.037; in assay [4], 0.054; in assay [5], -0.091.

On to PRMT8 (UniProt Q9NR22), for which the log2 fold change in assay [1] was 0.067; in assay [2] it was -0.157; in assay [3], -0.018; in assay [4], -0.017; in assay [5], 0.002.

With PES1 (UniProt O00541), the log2 fold change was 0.03 in assay [1]; -0.193 in assay [2]; 0.037 in assay [3]; 0.014 in assay [4]; -0.015 in assay [5].

On to PDIA4 (UniProt P13667), for which the log2 fold change was 0.001 in assay [1]; 0.119 in assay [2]; -0.011 in assay [3]; 0.021 in assay [4]; 0.004 in assay [5].

PHKG1 isoform 2 (UniProt Q16816): the log2 fold change was 0.053 in assay [1]; -0.342 in assay [2]; 0.259 in assay [3]; -0.123 in assay [4]; -0.002 in assay [5].

In the case of PIGO (UniProt Q8TEQ8), the log2 fold change in assay [1] was -0.156; in assay [2], 0.15; in assay [3], 0.18; in assay [4], 0.121; in assay [5], -0.015.

On to PRAME (UniProt P78395), for which the log2 fold change in assay [1] was 0.025; in assay [2] it was -0.283 (active); in assay [3], 0.043; in assay [4], 0.004; in assay [5] it was 0.048.

In the case of PIR (UniProt O00625), the log2 fold change was 0.015 in assay [1]; 0.035 in assay [2]; -0.049 in assay [3]; -0.013 in assay [4]; -0.035 in assay [5].

On to PFKFB3 isoform 4 (UniProt Q16875), for which the log2 fold change in assay [1] is 0.025; in assay [2], -0.34 (active); in assay [3] it was 0.108; in assay [4] it was 0.017; in assay [5], -0.006.

For PRKCD (UniProt Q05655), the log2 fold change in assay [1] was 0.008; in assay [2], -0.075; in assay [3], -0.006; in assay [4], -0.005; in assay [5], 0.019.

With PFDN2 (UniProt Q9UHV9), the log2 fold change in assay [1] was -0.049; in assay [2] it was 0.098; in assay [3], 0.015; in assay [4], -0.068; in assay [5], 0.007.
